Bioassay records: PubChem, National Center for Advancing Translational Sciences (NCATS)
G9a block: G9a (human) methyltransferase inhibition; Q96KQ7; G9a H3K9 monomethylation, AlphaScreen, 2 h; Potency, µM (series often up to 102 µM), for the others: at the top dose activity, negative = inhibition, most hits filed as inhibitors; actives 8.8% (n = 350,000); AID 504332; also: potency is read from the fitted curve at half-maximal effect; % is scaled to controls: 0 for no effect and ±100 for the full control effect; nearly all actives have a fitted effect of over 75% in size
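G9a (20 nM) preincubated 15 min RT with compounds, then 500 nM biotinylated H3K9 peptide and 20 uM SAM added; 2 h RT reaction. Monomethyl-H3K9 product detected by AlphaScreen with anti-H3K9me1 antibody, streptavidin donor and anti-rabbit IgG acceptor beads.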
BAZ2B inh: BAZ2B (human) inhibition; Potency, µM (titrated, usually from 114 µM), inactives show at the top dose activity change, negative = inhibition, actives largely listed as inhibitors; AlphaScreen BAZ2B-H3K14Ac peptide displacement; actives 4.4% (n = 360,000); AID 504333; Q9UIF8; also: potency is read from the fitted curve at half-maximal effect; % is scaled to controls: 0 for no effect and ±100 for the full control effect; nearly all actives have a fitted effect of over 60% in size
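In this displacement format the biotinylated H3(5-23) peptide acetylated at Lys14 serves as ligand at 50 nM, with BAZ2B at 50 nM in PBS pH 7.4 containing 0.01% Tween-20. Donor and acceptor beads are 10 ug/mL final.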
PLK1 PBD block: inhibitors of human PLK1 polo-box domain binding. Plk1 PBD binding of FITC phosphopeptide, fluorescence polarization. AID 720504. actives 2.8% (n = 360,000). Potency, µM, inactives show max response, negative = inhibition, actives largely listed as inhibitors; also: potency is read from the fitted curve at half-maximal effect; series mostly up to about 57 µM; % is scaled to controls: 0 for no effect and ±100 for the full control effect; nearly all actives have a fitted effect of over 65% in size
HP1b binding inh: inhibitors of HP1-beta chromodomain binding to methylated histone tails; actives 0.56% (n = 390,000); AlphaScreen HP1-beta / biotin-H3K9me3 peptide binding; Potency, µM (doses to about 114 µM), for the others: at the top dose activity change, negative = inhibition, usual class: inhibitors; also: potency is read from the fitted curve at half-maximal effect; nearly all actives have a fitted effect of over 70% in size
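Compound inhibition of the preformed complex between 50 nM HP1-beta and 50 nM biotinylated H3K9me3 peptide was read by AlphaScreen. Buffer was PBS pH 7.4 with 0.01% Tween-20. Incubations ran 30 min at room temperature, with 10 ug/mL donor/acceptor beads.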
JMJD2A Tudor inh: inhibitors of human JMJD2A Tudor domain. O75164. AlphaScreen JMJD2A-Tudor / H3K4me3 peptide binding. Potency, µM (highest dose often 114 µM), inactives show top-dose activity change, negative = inhibition, most hits filed as inhibitors. actives 4.4% (n = 390,000); also: potency is read from the fitted curve at half-maximal effect; % is scaled to controls: 0 for no effect and ±100 for the full control effect; nearly all actives have a fitted effect of over 50% in size
PI5P4Ka inh: blocks human PI5P4K alpha kinase activity. P48426. max response, %. PI5P4Kalpha enzyme, ADP-Glo luminescence, 60 min; hits give low values. actives 1.2% (n = 330,000). AID 652105; active = max response of -50% or lower; inconclusive = between -30% and -50%; inactive = -30% or higher; also: value at the top dose of about 77 µM; % is scaled to controls: 0 for no effect and ±100 for the full control effect
Target sequence (P48426 whole entry, looked up): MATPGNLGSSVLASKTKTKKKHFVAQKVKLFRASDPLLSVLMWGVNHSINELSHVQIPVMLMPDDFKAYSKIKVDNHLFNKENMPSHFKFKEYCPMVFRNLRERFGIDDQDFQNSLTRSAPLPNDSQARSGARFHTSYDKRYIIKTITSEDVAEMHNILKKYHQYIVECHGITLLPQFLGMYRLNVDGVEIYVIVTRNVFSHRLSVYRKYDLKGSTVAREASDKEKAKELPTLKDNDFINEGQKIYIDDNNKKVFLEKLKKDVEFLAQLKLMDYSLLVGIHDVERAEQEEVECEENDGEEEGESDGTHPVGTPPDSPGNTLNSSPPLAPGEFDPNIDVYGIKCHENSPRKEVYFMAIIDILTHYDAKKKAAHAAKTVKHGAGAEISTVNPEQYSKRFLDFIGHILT
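Human PI5P4Kalpha with substrate in 0.038 M HEPES pH 7.4, 0.28 mM EGTA, 0.1% CHAPS, 5% DMSO; reaction started with 5 microM ATP (final), 60 min at room temperature. ADP formed read by ADP-Glo luminescence.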
* hit, by the source's call; ? = inconclusive; · = no result shown; [ ] = another dose, or the depositor's remark. Compounds with a hit are over-represented: about 12% of the library has one in this group of screens. Unless noted, calls follow the shape of the dose curve; as a rule, active = well fitted curve in the direction sought with a large enough effect; inconclusive = small, poorly fitted or top-dose-only effect, or another doubt; inactive = no such curve, though single readings can be large; an effect the other way counts as inactive or inconclusive.

SMILES	G9a block	BAZ2B inh	PLK1 PBD block	HP1b binding inh	JMJD2A Tudor inh	PI5P4Ka inh
COc1ccc(OC)c(CNc2ccc(F)c(Cl)c2)c1	50.1µM*	?	-5.9%	-4.0%	?	·
Cc1ccc(C(O)c2ncc(-c3cccc(C(F)(F)F)c3)[nH]2)cc1F (configuration not stated)	·	·	-6.9%	·	·	2.0
COc1ccccc1Nc1cc(C)nc2c(C)ccc([N+](=O)[O-])c12	25.1µM*	11.2µM*	1.2%	15.8µM*	10µM*	24.9
O=C(OCCCN1C(=O)c2ccccc2C1=O)c1ccco1	9.5%[12.7 µM]	3.5%	26.7µM*	1.1%	-28.1%[11.4 µM]	-1.5
CCOC(=O)c1c(N)n(-c2ccc(Cl)c(Cl)c2)c2nc3ccccc3nc12	7.6%[59 µM]	0.1%	·	30.5%	-2.4%	·
O=C(COc1ncnc2ccc(Br)cc12)Nc1ccc(N2CCOCC2)cc1	17.4%	-0.9%	0.1%	9.0%	-13.6%	·
COc1ccc(Cn2c(=O)[nH]c3cc(C(=O)Nc4ccc(N5CCN(C)CC5)cc4)ccc32)cc1	44.7µM*	?	-8.0%	-38.1%	?	0.1
O=C(CN1C(=O)NC2(CCCCC2)C1=O)Nc1cc(C(F)(F)F)ccc1N1CCOCC1	50.1µM*	2.8%	3.6%	47.0%	-2.8%	6.3
FC(F)(F)c1cnc(-c2cnc(-c3cccnc3)nc2)c(Cl)c1	-1.7%	-1.1%	23.8µM*	-7.9%	?	-4.6
CCC(C(=O)Nc1nc(C)c(C)s1)c1ccccc1 (configuration not stated)	-7.9%[0.501 µM]	50.1µM*	-0.1%	11.0%	-23.4%	1.5
CCc1ccc(C(=O)COC(=O)C(Cc2c[nH]c3ccccc23)NC(=O)c2ccc(Br)cc2)cc1 (configuration not stated)	20.2%[59 µM]	14.3%	·	39.9%	-26.1%	·
COC(=O)N1CCC2(CC1)CN(c1ccccn1)C2	0.4%[12.7 µM]	·	·	·	·	·
O=c1c(=O)n(CCO)n(CCO)c(=O)n1CCO	·	·	-20.7%	·	·	4.2
C(=NN=C1c2ccccc2-c2ccccc21)c1c[nH]c2ccccc12	·	·	4.5%	?	22.4µM*	68.7
COc1cccc(N2CC(NC(=O)C3CCCCC3)CC2=O)c1 (configuration not stated)	-14.3%[59 µM]	-13.6%	·	44.3%	-9.4%	·
N#Cc1c(NC(=O)C2CC(c3ccccc3Cl)=NO2)sc2c1CCC2 (configuration not stated)	?	0.6%	?	-26.2%	-23.3%	·
Oc1c(I)cc(Cl)c2cccnc12	35.5µM*	39.8µM*	-23.8%	3.5%	79.4µM*	?
Cc1ccc(S(=O)(=O)N2CCCc3cc(NC(=O)c4ccc(F)c(F)c4)ccc32)cc1	11.8%[59 µM]	-18.0%	·	-5.6%	-23.2%	·
CCOP(=O)(OCC)c1ccc2ccc3ccccc3c(=O)c2c1	·	·	·	33.6%	-13.1%	·
O=C(Nc1ccccc1)C1Cc2c(-c3ccco3)ccnc2O1 (configuration not stated)	·	·	0.6%	·	·	-0.6
N#CC1=C2SCN(Cc3ccco3)CN2C(=O)CC1c1c(F)cccc1Cl (configuration not stated)	1.58µM*	-5.9%	26.7µM*	?	14.1µM*	-50.3*
O=C(O)c1c(Cl)cccc1Nc1ccccc1	·	·	-23.4%	-7.0%	-19.3%	-4.4
O=C(CSc1nc2ccccc2c(=O)n1-c1ccccc1)NC(=O)CN1CCCC1=O	50.1µM*	79.4µM*	-5.0%	-19.7%	-16.7%	-20.1
